Measurements taken from article PMC7862700, “An all-to-all approach to the identification of sequence-specific readers for epigenetic DNA modifications on cytosine”.

Legend:
Assay in all cases: DAPPL (digital affinity profiling via proximity ligation, sequencing); 10 mM Tris-HCl pH 7.5, 50 mM NaCl, 1 mM DTT, 4% glycerol, room temperature, 30 min; GST-TFs on glutathione beads, 16-mer random dsDNA library, 0.1% formaldehyde crosslink after washing; high values mean tight binding
FEV = biological target: T1, FEV (Homo sapiens, UniProt Q99581 1-238); settings: protein: recombinant; tags: N-terminal GST; dsDNA, one strand shown
T1 sequence: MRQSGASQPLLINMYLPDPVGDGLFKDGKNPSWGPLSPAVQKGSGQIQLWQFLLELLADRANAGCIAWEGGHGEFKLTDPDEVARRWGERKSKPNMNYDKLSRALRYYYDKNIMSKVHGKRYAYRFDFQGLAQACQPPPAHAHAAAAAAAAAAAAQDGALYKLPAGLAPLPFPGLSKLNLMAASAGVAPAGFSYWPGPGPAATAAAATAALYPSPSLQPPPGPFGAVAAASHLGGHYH
Procedure, shortened: (§1)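 Human transcription factors fused to GST were expressed in yeast, captured on glutathione beads, given DNA barcodes and pooled with a GST-only negative control. Pools were incubated with 200 nmole of a 16-mer random double-stranded DNA library in Tris/NaCl/DTT/glycerol buffer at room temperature for 30 min. They were then washed, crosslinked with 0.1% formaldehyde, proximity-ligated (BsaI/T4 ligase, 1 h, 37 °C), PCR-amplified and sequenced on an Illumina NextSeq500. Binding signal is each 6-mer's read frequency for a factor divided by its frequency for the GST control.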

ETV5 = ETV5 (Homo sapiens, UniProt P41161 1-510); settings: protein: recombinant; tags: N-terminal GST; dsDNA, one strand shown
ETV5, sequence (P41161 whole entry): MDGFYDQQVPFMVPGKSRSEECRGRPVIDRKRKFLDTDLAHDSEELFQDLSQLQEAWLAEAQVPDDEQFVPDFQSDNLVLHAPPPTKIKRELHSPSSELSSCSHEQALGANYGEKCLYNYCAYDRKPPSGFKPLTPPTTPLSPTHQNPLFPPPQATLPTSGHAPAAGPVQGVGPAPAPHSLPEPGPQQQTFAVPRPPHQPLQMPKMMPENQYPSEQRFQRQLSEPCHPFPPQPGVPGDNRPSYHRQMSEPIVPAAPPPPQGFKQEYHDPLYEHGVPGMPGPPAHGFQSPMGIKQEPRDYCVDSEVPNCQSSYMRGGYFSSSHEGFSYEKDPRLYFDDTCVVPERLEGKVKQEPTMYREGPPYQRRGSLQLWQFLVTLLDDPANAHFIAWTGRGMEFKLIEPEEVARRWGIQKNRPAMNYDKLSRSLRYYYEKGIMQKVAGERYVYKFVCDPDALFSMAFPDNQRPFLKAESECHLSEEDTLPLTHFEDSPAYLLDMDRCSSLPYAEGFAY
Procedure, shortened: as §1

HSF1 = HSF1 (Homo sapiens, UniProt Q00613 1-529); settings: protein: recombinant; tags: N-terminal GST; chain copies: 3; dsDNA, one strand shown
HSF1, sequence (Q00613 whole entry): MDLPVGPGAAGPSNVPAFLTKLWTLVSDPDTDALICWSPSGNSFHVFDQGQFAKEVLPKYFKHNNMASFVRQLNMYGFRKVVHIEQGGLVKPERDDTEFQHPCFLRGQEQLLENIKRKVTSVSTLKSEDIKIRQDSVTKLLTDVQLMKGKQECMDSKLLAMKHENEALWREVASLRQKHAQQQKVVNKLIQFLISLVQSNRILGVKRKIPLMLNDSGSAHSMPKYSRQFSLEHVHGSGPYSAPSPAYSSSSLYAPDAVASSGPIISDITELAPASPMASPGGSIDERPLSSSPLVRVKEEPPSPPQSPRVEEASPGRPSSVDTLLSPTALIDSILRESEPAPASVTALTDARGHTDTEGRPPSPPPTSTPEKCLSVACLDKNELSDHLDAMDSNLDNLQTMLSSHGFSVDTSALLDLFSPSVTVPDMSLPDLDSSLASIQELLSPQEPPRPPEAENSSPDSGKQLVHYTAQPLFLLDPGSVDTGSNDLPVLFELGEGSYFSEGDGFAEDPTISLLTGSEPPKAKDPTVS
Procedure, shortened: as §1

SPIC = biological target: T2, SPIC (Homo sapiens, UniProt Q8N5J4 1-248); settings: protein: recombinant; tags: N-terminal GST; dsDNA, one strand shown
T2 sequence: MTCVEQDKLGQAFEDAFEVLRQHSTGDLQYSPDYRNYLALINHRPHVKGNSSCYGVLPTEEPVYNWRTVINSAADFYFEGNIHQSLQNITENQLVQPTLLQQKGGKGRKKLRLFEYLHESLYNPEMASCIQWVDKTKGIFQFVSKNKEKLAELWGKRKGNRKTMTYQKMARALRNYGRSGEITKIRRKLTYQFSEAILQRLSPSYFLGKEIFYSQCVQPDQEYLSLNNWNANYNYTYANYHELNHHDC
Procedure, shortened: as §1

ELF4 = ELF4 (Homo sapiens, UniProt Q99607 1-663); settings: protein: recombinant; tags: N-terminal GST; dsDNA, one strand shown
ELF4, sequence (Q99607 whole entry): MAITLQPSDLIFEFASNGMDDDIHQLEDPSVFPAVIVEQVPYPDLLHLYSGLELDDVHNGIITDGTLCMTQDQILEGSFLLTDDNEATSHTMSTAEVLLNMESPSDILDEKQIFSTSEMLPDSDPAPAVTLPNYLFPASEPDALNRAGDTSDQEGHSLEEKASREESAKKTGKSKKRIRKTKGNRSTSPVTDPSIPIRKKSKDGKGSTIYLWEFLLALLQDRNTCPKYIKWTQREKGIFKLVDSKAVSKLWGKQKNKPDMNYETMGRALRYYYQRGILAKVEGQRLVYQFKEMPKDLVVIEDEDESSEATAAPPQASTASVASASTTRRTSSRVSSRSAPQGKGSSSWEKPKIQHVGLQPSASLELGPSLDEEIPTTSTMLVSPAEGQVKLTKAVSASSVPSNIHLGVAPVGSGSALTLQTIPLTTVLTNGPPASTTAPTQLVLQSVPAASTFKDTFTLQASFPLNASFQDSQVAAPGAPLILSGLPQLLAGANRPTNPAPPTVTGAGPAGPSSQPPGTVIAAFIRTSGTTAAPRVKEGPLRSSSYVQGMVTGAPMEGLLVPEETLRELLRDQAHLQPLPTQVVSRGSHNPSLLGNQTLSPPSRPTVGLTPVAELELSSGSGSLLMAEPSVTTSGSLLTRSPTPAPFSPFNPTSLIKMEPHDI
Procedure, shortened: as §1

ELK4 = biological target: T3, ELK4 (Homo sapiens, UniProt P28324-2 1-405); settings: protein: recombinant; tags: N-terminal GST; dsDNA, one strand shown
T3 sequence: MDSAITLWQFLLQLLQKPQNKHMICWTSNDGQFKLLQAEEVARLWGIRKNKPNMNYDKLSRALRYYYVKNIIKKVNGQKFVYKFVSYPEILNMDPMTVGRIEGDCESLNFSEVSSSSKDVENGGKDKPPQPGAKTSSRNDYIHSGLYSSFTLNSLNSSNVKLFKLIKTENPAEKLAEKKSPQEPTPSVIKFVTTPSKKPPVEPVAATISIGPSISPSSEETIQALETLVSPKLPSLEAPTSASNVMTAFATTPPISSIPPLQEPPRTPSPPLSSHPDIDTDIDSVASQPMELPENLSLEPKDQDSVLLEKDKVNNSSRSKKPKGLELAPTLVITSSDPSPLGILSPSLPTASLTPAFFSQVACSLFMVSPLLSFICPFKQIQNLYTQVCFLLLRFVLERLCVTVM
Procedure, shortened: as §1

ETV2 = biological target: T4, ETV2 (Homo sapiens, UniProt O00321 1-342); settings: protein: recombinant; tags: N-terminal GST; dsDNA, one strand shown
T4 sequence: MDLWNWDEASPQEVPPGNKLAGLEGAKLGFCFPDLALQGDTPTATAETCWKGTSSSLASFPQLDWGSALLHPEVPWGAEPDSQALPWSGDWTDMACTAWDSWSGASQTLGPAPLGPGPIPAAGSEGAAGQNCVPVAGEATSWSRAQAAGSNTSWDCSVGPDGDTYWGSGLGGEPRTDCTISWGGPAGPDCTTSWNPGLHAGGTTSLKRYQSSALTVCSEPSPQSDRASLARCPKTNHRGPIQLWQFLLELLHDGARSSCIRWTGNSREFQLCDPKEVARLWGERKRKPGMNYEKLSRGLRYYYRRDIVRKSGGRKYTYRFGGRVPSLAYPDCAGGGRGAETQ
Procedure, shortened: as §1

ELF3 = biological target: T5, ELF3 (Homo sapiens, UniProt P78545 1-371); settings: protein: recombinant; tags: N-terminal GST; dsDNA, one strand shown
T5 sequence: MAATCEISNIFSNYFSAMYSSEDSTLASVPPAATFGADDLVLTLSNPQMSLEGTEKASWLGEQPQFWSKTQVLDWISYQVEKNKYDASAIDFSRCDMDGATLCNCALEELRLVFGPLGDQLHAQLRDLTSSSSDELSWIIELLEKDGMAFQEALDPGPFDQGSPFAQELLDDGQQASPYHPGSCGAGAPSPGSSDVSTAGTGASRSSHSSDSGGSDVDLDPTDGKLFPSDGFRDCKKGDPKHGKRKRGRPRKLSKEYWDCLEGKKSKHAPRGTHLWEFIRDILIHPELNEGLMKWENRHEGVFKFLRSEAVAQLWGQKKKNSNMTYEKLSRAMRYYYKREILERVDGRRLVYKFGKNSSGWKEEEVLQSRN
Procedure, shortened: as §1

ETV1 = ETV1 (Homo sapiens, UniProt P50549 1-477); settings: protein: recombinant; tags: N-terminal GST; dsDNA, one strand shown
ETV1, sequence (P50549 whole entry): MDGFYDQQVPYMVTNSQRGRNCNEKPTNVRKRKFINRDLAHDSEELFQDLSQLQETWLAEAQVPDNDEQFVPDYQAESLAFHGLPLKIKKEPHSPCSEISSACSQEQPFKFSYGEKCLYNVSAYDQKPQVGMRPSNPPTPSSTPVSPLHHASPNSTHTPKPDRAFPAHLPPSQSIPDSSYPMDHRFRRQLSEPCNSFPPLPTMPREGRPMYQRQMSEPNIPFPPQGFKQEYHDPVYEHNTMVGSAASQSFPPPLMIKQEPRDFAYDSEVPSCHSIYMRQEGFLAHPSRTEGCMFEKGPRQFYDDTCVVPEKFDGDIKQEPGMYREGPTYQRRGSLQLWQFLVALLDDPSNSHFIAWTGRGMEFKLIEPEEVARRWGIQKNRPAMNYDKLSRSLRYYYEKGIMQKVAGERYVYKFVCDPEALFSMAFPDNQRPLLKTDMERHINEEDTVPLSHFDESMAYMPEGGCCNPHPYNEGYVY
Procedure, shortened: as §1

CRX = CRX (Homo sapiens, UniProt O43186 1-299); settings: protein: recombinant; tags: N-terminal GST; dsDNA, one strand shown
CRX, sequence (O43186 whole entry): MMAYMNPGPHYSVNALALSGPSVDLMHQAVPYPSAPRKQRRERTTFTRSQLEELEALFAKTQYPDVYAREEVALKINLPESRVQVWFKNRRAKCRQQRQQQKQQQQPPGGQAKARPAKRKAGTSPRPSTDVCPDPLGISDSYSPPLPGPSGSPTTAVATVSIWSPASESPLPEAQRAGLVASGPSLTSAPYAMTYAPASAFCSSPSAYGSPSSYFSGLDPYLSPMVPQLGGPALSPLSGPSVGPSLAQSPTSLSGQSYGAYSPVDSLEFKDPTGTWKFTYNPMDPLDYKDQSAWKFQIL
Procedure, shortened: as §1

Sequence	binding signal (FEV)	binding signal (ETV5)	binding signal (HSF1)	binding signal (SPIC)	binding signal (ELF4)	binding signal (ELK4)	binding signal (ETV2)	binding signal (ELF3)	binding signal (ETV1)	binding signal (CRX)
CAACGA	1.01 fold enrichment (6-mer frequency, TF over GST control)	1.02 fold enrichment (6-mer frequency, TF over GST control)	1 fold enrichment (6-mer frequency, TF over GST control)	1.1 fold enrichment (6-mer frequency, TF over GST control)	1.1 fold enrichment (6-mer frequency, TF over GST control)	1.14 fold enrichment (6-mer frequency, TF over GST control)	1.01 fold enrichment (6-mer frequency, TF over GST control)	1.08 fold enrichment (6-mer frequency, TF over GST control)	1 fold enrichment (6-mer frequency, TF over GST control)	
TAGGAA	1.06 fold enrichment (6-mer frequency, TF over GST control)	1.19 fold enrichment (6-mer frequency, TF over GST control)	1.11 fold enrichment (6-mer frequency, TF over GST control)	1.27 fold enrichment (6-mer frequency, TF over GST control)	1.09 fold enrichment (6-mer frequency, TF over GST control)	1.01 fold enrichment (6-mer frequency, TF over GST control)	1.2 fold enrichment (6-mer frequency, TF over GST control)	1.2 fold enrichment (6-mer frequency, TF over GST control)	1.13 fold enrichment (6-mer frequency, TF over GST control)	
GTCTAA	1.03 fold enrichment (6-mer frequency, TF over GST control)	1.01 fold enrichment (6-mer frequency, TF over GST control)	1.03 fold enrichment (6-mer frequency, TF over GST control)	1.11 fold enrichment (6-mer frequency, TF over GST control)	1.13 fold enrichment (6-mer frequency, TF over GST control)	1.14 fold enrichment (6-mer frequency, TF over GST control)	1.06 fold enrichment (6-mer frequency, TF over GST control)		1.11 fold enrichment (6-mer frequency, TF over GST control)	1.33 fold enrichment (6-mer frequency, TF over GST control)
TGCGCG	1.07 fold enrichment (6-mer frequency, TF over GST control)	1.07 fold enrichment (6-mer frequency, TF over GST control)	1.15 fold enrichment (6-mer frequency, TF over GST control)	1.05 fold enrichment (6-mer frequency, TF over GST control)	1.05 fold enrichment (6-mer frequency, TF over GST control)	1.16 fold enrichment (6-mer frequency, TF over GST control)	1.13 fold enrichment (6-mer frequency, TF over GST control)		1.19 fold enrichment (6-mer frequency, TF over GST control)	
CTGGAC	1.1 fold enrichment (6-mer frequency, TF over GST control)	1.18 fold enrichment (6-mer frequency, TF over GST control)	1.23 fold enrichment (6-mer frequency, TF over GST control)	1.1 fold enrichment (6-mer frequency, TF over GST control)	1.19 fold enrichment (6-mer frequency, TF over GST control)	1.11 fold enrichment (6-mer frequency, TF over GST control)	1.2 fold enrichment (6-mer frequency, TF over GST control)		1.09 fold enrichment (6-mer frequency, TF over GST control)	
CGATAG	1.15 fold enrichment (6-mer frequency, TF over GST control)	1.18 fold enrichment (6-mer frequency, TF over GST control)	1.14 fold enrichment (6-mer frequency, TF over GST control)	1.18 fold enrichment (6-mer frequency, TF over GST control)	1.12 fold enrichment (6-mer frequency, TF over GST control)	1.16 fold enrichment (6-mer frequency, TF over GST control)	1.16 fold enrichment (6-mer frequency, TF over GST control)		1.16 fold enrichment (6-mer frequency, TF over GST control)	
CTCCAT	1.36 fold enrichment (6-mer frequency, TF over GST control)	1.43 fold enrichment (6-mer frequency, TF over GST control)	1.21 fold enrichment (6-mer frequency, TF over GST control)	1.12 fold enrichment (6-mer frequency, TF over GST control)	1.28 fold enrichment (6-mer frequency, TF over GST control)	1.4 fold enrichment (6-mer frequency, TF over GST control)	1.46 fold enrichment (6-mer frequency, TF over GST control)		1.3 fold enrichment (6-mer frequency, TF over GST control)	1.19 fold enrichment (6-mer frequency, TF over GST control)
